# In PubChem BioAssay AID1030 (National Center for Advancing Translational Sciences (NCATS), 2008):
# Screen size: about 220,000 compounds; about 16,000 (7.3%) were called active. Another 25% or so got no clear call; they are omitted. Calls follow the shape of the dose curve; as a rule, active = well fitted inhibition curve with a large enough effect (not every such curve was filed as active); inconclusive = small, poorly fitted or top-dose-only effect, or another doubt; inactive = no such curve, though single readings can be large or run the other way. Many of the other results were omitted from the sample, so actives are more common in it than they were.
# Biological target: Aldehyde dehydrogenase 1A1 (Homo sapiens) (UniProt P00352)
# Experiment: qHTS Assay for Inhibitors of Aldehyde Dehydrogenase 1 (ALDH1A1);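 as to activity, negative = inhibition: plate controls were no enzyme wells and a reference inhibitor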
# Settings: Purified ALDH1A1, NADH fluorescence, propionaldehyde substrate; series mostly up to 75.3 µM; activity, negative = inhibition: at the top concentration
# Potency is read from the fitted curve at half-maximal effect.
# Aldehyde dehydrogenase 1A1 (Homo sapiens), sequence (P00352 whole entry, looked up): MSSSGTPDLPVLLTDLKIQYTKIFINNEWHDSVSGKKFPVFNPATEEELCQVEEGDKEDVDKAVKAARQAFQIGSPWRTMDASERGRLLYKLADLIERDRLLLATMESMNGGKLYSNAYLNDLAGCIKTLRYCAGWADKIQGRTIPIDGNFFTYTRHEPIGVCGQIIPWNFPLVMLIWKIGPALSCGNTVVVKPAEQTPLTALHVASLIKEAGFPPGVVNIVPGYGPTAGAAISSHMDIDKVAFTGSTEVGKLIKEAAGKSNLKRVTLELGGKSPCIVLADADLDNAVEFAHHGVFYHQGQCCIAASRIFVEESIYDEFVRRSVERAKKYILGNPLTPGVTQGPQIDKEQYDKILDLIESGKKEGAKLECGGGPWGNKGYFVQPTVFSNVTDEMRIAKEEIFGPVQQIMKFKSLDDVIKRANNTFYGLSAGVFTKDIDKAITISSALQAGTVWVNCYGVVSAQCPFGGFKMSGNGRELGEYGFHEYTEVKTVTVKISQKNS
SMILES,"activity, negative = inhibition",Potency
Cc1ccc(-n2c(Cc3cccs3)nnc2SCC(=O)OC(C)C)cc1,–,5.62 µM (active)
Cc1cc(C)c(C#N)c(SCC(=O)Nc2ccccc2)n1,3.06% (inactive),–
CC(=O)c1ccccc1NC(=O)CC1(CC(=O)O)CCCCC1,-9.92% (inactive),–
CSc1nc2nc(-c3cccc(C(F)(F)F)c3)ccn2n1,0.606% (inactive),–
O=C(CCl)NNc1cccc(Cl)n1,–,10 µM (active)
CCCCOCCCNC(=O)c1ccccc1OCC,3.62% (inactive),–
CN1CCN(C(=O)CCc2nc(-c3ccc(Cl)cc3)no2)CC1,11.6% (inactive),–
CC1=C(C)C(=O)OC(C(C)C2CCC3C4CC=C5CC(OC6OC(COC7OC(CO)C(O)C(O)C7O)C(O)C(O)C6O)CC(O)C5(C)C4CCC23C)C1 (stereo unspecified),-0.525% (inactive),–
O=C(O)C1CCN(C(=O)OCc2ccccc2)CC1,11.2% (inactive),–
c1ccc(CN=C2Nc3ccccc3CS2)nc1,0.764% (inactive),–
COc1ccc(C(=O)NC(Cc2ccc(OC(=O)c3ccc(OC)cc3)cc2)C(=O)O)cc1 (stereo unspecified),-7.25% (inactive),–
CCC(C)Sc1nc2c(c(=O)[nH]c(=O)n2C)n1CC(O)COc1cccc2ccccc12 (stereo unspecified),–,25.1 µM (active)
COc1ccccc1N1CCN(CC(=O)NCCc2ccc(S(N)(=O)=O)cc2)CC1,5.14% (inactive),–
Cc1ccc(SCC(=O)Nc2ccc3c(c2)OCCO3)cc1,-11.8% (inactive),–
COc1ccc(/C(C)=N/Nc2cc(C(F)(F)F)ccc2Cl)c(OC)c1,15% (inactive),–
CCC(=O)Nc1cccc(NC(=O)CSc2nnc(-c3ccc(NS(C)(=O)=O)cc3)n2C)c1,5.23% (inactive),–
COc1ccc(CC(NC(C)=O)C(=O)NC2CCN(C(=O)c3ccc(OC)c(OC)c3)CC2)cc1OC (stereo unspecified),4.43% (inactive),–
Cn1c(CC(=O)Nc2ccccc2)nnc1SCC(=O)c1ccccc1,–,7.08 µM (active)
O=C(Nc1nnc(SCc2ccc(Cl)cc2Cl)s1)C1COc2ccccc2O1 (stereo unspecified),-4.92% (inactive),–
COc1ccc(S(=O)(=O)N2CCOCC2)cc1NC(=O)CSc1ncnc2ccccc12,1.11% (inactive),–
Cc1ccc(/C=N/NC(=O)Cn2nc(C)c(Br)c2C)o1,1.11% (inactive),–
CCOC(=O)Cc1csc(NC(=O)CSc2nnc(-c3cccnc3)n2Cc2ccco2)n1,-6.11% (inactive),–
CN(C)S(=O)(=O)c1cccc(NC(=S)N/N=C/C(=O)c2ccccc2)c1,–,8.91 µM (active)
Cc1cc(C)cc(NC(=O)N(C)Cc2ccccc2)c1,0.822% (inactive),–
O=C(O)/C=C/c1ccc(S(=O)(=O)N2CCCCCC2)cc1,1.8% (inactive),–
N/C(=N\OC(=O)c1ccc2c(c1)OCO2)c1ccc(Br)cc1,-2.88% (inactive),–

SMILES,"activity, negative = inhibition",Potency
O=C1C=C(c2ccccc2)CCC1,12.6% (inactive),–
O=C1CSC(c2cccc(F)c2)N1c1ccccc1F (stereo unspecified),–,14.1 µM (active)
NC(=O)COC(=O)c1cc(S(=O)(=O)N2CCN(c3ccccc3)CC2)ccc1Cl,2.01% (inactive),–
Cc1cc(=O)oc2c1c(C)nn2-c1ccc(Cl)cc1,12.1% (inactive),–
O=C(CN1CCCCC1)Nc1ccccc1Cl,14.8% (inactive),–
O=[N+]([O-])c1c(NCCO)cc(Sc2nc3ccccc3s2)c2nonc12,–,8.91 µM (active)
Cc1ccc(S(=O)(=O)N(C)CC(=O)OCC(=O)N2CC(=O)Nc3ccccc32)cc1,4.73% (inactive),–
COCCN(C(=O)c1ccccc1F)c1c(N)n(Cc2ccccc2)c(=O)[nH]c1=O,6.85% (inactive),–
COc1ccc(C2CC(c3cccs3)Nc3nnnn32)cc1 (stereo unspecified),-3.25% (inactive),–
CC(=O)NCCC(=O)Nc1nc(C)c(Cc2ccc3c(c2)OCO3)s1,6.08% (inactive),–
COc1ccc(Cl)cc1C(=O)NNC(=S)NC1CCCC1,-2.74% (inactive),–
COc1ccc(CCN(C(=O)COc2ccccc2)c2nc(-c3ccccc3)cs2)cc1OC,-1.23% (inactive),–
O=C(COC(=O)Cn1cnc2ccccc2c1=O)NCc1ccccc1Cl,-14.8% (inactive),–
O=C(Nc1cccc(C(F)(F)F)c1)c1cnccn1,4.04% (inactive),–
CCOC(=O)C1(Cc2cccc(OC)c2)CCN(C(C)CC(C)(C)O)CC1 (stereo unspecified),–,3.55 µM (active)
O=C(CN1CCN(S(=O)(=O)/C=C/c2ccccc2)CC1)Nc1ccc(N2CCOCC2)cc1,7.06% (inactive),–
C[C@@]12CCC(=O)C=C1CC[C@H]1C2[C@@H](O)C[C@]2(C)[C@@H]1CC[C@@]2(O)C(=O)COC(=O)C1CCCC1 (stereo partly specified),-0.294% [at 13.5 µM] (inactive),–
Cc1nc([N+](=O)[O-])cn1CC(=O)Nc1ccc2c(c1)OCO2,11.1% (inactive),–
C=CCn1cnc2scc(-c3ccccc3)c2c1=O,0.35% (inactive),–
O=C(Nc1ccn(Cc2ccccc2)n1)c1cccc(F)c1,5.72% (inactive),–
CC(C)C1N=C2c3ccccc3N=C(SCC(=O)c3ccc(O)c(O)c3)N2C1=O (stereo unspecified),–,0.631 µM (active)
CN(CCOc1ccccc1)Cc1nc2cc(Cl)ccc2c(=O)[nH]1,-4.61% (inactive),–
COC(=O)[C@H](Cc1ccccc1)NC(=O)[C@@H]1C[C@H]1[C@@H](NC(=O)OCc1ccccc1)c1ccccc1,17.6% (inactive),–
Cc1nn(-c2ccccc2)c(=O)c2noc(C)c12,-1.15% (inactive),–
N/C(=N\S(=O)(=O)c1cc(C(F)(F)F)cc(C(F)(F)F)c1)c1cccs1,-0.599% (inactive),–
